Of roughly 7,900 targets only a part is listed; those with a hit were picked by preference. About 0.6% of all pairs of compound and target were hits.

UniProt Q86TB9, sequence (Q86TB9 whole entry, looked up): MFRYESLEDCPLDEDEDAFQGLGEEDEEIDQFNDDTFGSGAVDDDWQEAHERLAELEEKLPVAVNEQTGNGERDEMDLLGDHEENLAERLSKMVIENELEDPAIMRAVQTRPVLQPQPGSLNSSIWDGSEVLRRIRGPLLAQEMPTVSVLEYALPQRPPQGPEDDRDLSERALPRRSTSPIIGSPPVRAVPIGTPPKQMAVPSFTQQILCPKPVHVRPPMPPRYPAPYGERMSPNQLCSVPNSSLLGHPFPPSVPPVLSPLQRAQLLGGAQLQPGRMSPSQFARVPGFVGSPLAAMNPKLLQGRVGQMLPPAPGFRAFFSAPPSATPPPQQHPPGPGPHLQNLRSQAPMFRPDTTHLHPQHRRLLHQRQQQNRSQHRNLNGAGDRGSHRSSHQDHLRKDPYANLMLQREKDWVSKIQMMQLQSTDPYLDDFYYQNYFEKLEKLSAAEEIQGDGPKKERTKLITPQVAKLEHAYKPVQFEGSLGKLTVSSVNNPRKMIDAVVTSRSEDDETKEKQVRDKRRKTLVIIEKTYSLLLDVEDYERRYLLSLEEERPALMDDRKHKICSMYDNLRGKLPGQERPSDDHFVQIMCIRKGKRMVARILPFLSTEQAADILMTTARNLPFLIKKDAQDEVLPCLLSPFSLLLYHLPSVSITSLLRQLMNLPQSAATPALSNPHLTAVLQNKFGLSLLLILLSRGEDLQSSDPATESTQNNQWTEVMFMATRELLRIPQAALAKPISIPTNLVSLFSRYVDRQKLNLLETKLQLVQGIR
UniProt P13861, sequence (P13861 whole entry, looked up): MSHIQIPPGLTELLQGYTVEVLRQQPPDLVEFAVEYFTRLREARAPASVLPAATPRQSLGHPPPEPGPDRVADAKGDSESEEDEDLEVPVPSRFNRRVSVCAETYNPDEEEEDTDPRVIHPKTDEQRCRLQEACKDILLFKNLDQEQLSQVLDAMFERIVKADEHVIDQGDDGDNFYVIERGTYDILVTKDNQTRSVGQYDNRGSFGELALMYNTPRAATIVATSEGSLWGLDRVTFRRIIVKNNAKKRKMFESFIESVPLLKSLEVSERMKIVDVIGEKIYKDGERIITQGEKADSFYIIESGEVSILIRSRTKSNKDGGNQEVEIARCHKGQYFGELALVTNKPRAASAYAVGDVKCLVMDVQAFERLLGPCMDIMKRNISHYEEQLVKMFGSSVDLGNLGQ
UniProt O60678, sequence (O60678 whole entry, looked up): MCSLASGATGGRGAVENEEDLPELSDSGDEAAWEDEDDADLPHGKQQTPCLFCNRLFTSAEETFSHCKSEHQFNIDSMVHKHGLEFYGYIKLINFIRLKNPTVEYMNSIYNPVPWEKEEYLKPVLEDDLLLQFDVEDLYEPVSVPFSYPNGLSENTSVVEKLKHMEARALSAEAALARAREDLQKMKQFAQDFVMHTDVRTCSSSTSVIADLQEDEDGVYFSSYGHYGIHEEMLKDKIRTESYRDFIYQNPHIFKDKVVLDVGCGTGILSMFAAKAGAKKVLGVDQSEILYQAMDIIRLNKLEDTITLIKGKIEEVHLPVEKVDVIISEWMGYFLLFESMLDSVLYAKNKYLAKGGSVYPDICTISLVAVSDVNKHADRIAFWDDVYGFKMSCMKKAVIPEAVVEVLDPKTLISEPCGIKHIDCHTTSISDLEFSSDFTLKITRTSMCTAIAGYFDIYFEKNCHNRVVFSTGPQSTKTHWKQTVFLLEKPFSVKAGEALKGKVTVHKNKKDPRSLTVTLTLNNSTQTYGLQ
UniProt Q9NR22, sequence (Q9NR22 whole entry, looked up): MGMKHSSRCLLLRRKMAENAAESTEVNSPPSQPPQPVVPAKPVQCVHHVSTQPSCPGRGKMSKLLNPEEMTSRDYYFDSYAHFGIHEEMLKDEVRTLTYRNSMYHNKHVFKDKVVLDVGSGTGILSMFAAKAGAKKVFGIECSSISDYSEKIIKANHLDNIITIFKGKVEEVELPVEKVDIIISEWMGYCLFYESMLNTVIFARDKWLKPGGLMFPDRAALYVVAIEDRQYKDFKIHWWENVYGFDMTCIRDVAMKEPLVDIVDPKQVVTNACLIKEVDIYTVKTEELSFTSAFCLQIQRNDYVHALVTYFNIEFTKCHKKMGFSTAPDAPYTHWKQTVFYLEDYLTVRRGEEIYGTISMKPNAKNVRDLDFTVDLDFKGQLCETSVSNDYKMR
UniProt Q9Y5Y5, sequence (Q9Y5Y5 whole entry, looked up): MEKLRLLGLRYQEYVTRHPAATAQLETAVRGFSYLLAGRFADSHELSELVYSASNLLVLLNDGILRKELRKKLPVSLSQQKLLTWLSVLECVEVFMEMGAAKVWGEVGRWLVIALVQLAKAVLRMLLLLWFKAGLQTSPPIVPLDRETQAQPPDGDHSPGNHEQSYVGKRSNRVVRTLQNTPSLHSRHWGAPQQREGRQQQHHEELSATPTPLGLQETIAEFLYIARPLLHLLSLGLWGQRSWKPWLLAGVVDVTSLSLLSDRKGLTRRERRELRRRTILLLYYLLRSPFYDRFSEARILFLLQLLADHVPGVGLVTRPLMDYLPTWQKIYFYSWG
UniProt Q15121, sequence (Q15121 whole entry, looked up): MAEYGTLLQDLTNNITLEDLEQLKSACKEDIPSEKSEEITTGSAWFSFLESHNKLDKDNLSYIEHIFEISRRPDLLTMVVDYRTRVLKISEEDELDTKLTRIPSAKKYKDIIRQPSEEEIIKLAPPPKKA
UniProt Q86UU1, sequence (Q86UU1 whole entry, looked up): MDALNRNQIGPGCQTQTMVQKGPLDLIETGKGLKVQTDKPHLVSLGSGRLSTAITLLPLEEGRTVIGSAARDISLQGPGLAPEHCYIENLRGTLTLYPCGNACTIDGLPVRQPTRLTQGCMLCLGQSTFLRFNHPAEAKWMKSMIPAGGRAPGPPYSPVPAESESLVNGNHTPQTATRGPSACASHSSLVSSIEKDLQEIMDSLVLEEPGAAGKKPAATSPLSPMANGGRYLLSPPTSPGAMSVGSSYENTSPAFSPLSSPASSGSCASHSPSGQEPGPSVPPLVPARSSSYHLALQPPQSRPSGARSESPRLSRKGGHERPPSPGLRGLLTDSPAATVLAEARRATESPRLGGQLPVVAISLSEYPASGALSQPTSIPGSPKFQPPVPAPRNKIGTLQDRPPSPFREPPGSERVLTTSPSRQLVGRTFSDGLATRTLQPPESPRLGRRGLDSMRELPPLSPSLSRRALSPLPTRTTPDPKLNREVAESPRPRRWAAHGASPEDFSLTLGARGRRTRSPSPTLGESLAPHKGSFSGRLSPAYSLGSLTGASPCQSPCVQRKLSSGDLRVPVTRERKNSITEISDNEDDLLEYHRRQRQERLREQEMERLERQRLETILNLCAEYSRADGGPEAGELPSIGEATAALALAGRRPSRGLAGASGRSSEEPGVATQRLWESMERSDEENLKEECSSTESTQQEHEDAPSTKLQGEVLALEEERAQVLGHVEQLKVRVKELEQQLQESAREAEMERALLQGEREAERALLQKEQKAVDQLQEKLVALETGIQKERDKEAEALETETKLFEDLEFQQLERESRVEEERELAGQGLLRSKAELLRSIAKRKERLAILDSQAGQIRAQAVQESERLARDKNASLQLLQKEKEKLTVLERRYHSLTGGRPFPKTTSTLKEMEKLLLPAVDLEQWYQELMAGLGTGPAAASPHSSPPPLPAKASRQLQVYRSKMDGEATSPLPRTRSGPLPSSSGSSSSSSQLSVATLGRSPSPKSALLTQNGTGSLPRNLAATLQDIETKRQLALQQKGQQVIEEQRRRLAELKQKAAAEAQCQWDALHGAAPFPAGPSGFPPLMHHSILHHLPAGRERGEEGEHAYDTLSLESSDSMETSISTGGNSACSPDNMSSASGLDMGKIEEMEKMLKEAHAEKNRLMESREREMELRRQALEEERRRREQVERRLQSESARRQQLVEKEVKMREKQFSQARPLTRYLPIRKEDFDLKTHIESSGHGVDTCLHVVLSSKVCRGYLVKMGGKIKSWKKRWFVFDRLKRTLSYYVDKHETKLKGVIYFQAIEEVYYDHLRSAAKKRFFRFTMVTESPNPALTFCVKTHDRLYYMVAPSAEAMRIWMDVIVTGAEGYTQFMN
UniProt O15530, sequence (O15530 whole entry, looked up): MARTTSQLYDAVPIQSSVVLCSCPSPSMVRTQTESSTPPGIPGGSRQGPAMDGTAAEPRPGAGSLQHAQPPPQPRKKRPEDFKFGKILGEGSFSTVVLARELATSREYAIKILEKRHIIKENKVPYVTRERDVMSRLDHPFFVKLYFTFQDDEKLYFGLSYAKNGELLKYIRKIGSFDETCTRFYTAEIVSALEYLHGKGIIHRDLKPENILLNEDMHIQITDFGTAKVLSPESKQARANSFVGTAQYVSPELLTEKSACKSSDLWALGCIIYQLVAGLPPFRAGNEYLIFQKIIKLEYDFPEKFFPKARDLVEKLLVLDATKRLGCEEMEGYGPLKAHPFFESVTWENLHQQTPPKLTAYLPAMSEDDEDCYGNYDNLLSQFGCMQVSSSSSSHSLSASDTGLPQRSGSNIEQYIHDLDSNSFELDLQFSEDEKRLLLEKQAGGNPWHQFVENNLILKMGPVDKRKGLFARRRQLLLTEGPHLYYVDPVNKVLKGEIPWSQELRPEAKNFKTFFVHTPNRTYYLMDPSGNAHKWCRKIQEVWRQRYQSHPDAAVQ
UniProt P28070, sequence (P28070 whole entry, looked up): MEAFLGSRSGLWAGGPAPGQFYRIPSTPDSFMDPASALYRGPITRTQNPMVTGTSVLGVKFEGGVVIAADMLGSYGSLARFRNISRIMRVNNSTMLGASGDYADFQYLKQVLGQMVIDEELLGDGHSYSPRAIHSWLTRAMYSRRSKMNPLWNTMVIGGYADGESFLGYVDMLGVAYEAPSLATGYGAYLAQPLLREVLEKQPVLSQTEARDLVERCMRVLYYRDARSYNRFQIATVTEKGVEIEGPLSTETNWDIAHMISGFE
UniProt Q6EEV4, sequence (Q6EEV4 whole entry, looked up): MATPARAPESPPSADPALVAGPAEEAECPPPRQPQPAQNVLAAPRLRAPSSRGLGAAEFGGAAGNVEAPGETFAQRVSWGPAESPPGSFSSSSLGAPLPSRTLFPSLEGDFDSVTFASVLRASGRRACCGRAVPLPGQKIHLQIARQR

Compound in the first assay: CCn1cc(-c2ccnc3[nH]c(-c4cccc(CN(C)C)c4)cc23)c(-c2ccc(NC(=O)N(C)C)cc2)n1
Put plainly: log2 fold change, soluble protein after heating vs DMSO (PISA); higher = thermal stabilisation; K562 cells, 10 uM, 30 min; active = over 0.2 and 3.5 SD of the protein, either way, in both replicates (recomputed). A digest of the protocol: (§1)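 Thermal stability values are relative to control samples and come from duplicates. They are expressed as log2 fold changes. For measurement, K562 cells (2×10^6 cells/mL) received 10 μM compound for 30 min, and aliquots were heated for 3 min over 48°C-58°C, pooled, and extracted at 4°C in PBS with 0.5% NP-40. Soluble protein, the supernatant after 21,000xg for 90 min, was quantified by TMTpro 16plex LC-MS/MS with equalised channel sums.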
For the target POGZ (UniProt Q7Z3K3), the log2 fold change was -0.192 (inactive).

Regarding PRMT3 (UniProt O60678), the log2 fold change is -0.093 (inactive).

In the case of PEX16 isoform 2 (UniProt Q9Y5Y5), the log2 fold change is 0.033 (inactive).

In the case of PTEN isoform 2 (UniProt P60484), the log2 fold change is -0.016 (inactive).

Regarding PPP1R12C (UniProt Q9BZL4), the log2 fold change was -0.116 (inactive).

Turning to PSMB4 (UniProt P28070), the log2 fold change was 0.031 (inactive).

Take PDPK1 (UniProt O15530): the log2 fold change was -0.05 (inactive).

Turning to PHKA1 (UniProt P46020), the log2 fold change is 0.143 (inactive).

For the target POLR2E (UniProt P19388), the log2 fold change was 0.015 (inactive).

As for PRMT8 (UniProt Q9NR22), the log2 fold change is -0.087 (inactive).

With PRKAR2A (UniProt P13861), the log2 fold change was -0.033 (inactive).

With PATL1 (UniProt Q86TB9), the log2 fold change is 0.051 (inactive).

For PARP1 (UniProt P09874), the log2 fold change was 0.302 (inactive).

Consider PHLDB1 isoform 2 (UniProt Q86UU1), for which the log2 fold change was -0.04 (inactive).

For the target PEA15 isoform 2 (UniProt Q15121), the log2 fold change is 0.022 (inactive).

Compound in another assay: CN(C)CC(=O)Nc1ccc2[nH]c(=O)c3ccccc3c2c1
Described as above. A digest of the protocol:
as §1
On to PKM isoform 2 (UniProt P14618), for which the log2 fold change was 0.053 (inactive).

PDIK1L (UniProt Q8N165): the log2 fold change is -0.028 (inactive).

With POLR2C (UniProt P19387), the log2 fold change was 0.006 (inactive).

Turning to PSD3 (UniProt Q9NYI0), the log2 fold change is 0.004 (inactive).

With PPP2R5A (UniProt Q15172), the log2 fold change was 0.072 (inactive).

As for POMK (UniProt Q9H5K3), the log2 fold change was -0.007 (inactive).

On to PRKAG1 isoform 3 (UniProt P54619), for which the log2 fold change was -0.015 (inactive).

For the target PSMB9 (UniProt P28065), the log2 fold change is -0.043 (inactive).

For PTGFRN (UniProt Q9P2B2), the log2 fold change is -0.01 (inactive).

As to PGK2 (UniProt P07205), the log2 fold change was -0.112 (inactive).

With PIGH (UniProt Q14442), the log2 fold change was 0.013 (inactive).

Take PTP4A2 (UniProt Q12974): the log2 fold change was -0.026 (inactive).

For the target PPP2R5B (UniProt Q15173), the log2 fold change is 0.128 (inactive).

For the target PLIN2 (UniProt Q99541), the log2 fold change is 0.013 (inactive).

Take PCNX1 (UniProt Q96RV3): the log2 fold change is -0.064 (inactive).

Take PNPLA4 (UniProt P41247): the log2 fold change is -0.004 (inactive).

Take POGZ (UniProt Q7Z3K3): the log2 fold change is 0.07 (inactive).

Consider PRMT3 (UniProt O60678), for which the log2 fold change was 0.039 (inactive).

Turning to PEX16 isoform 2 (UniProt Q9Y5Y5), the log2 fold change is 0.013 (inactive).

For PIK3CD (UniProt O00329), the log2 fold change is -0.059 (inactive).

For the target PPP1R12C (UniProt Q9BZL4), the log2 fold change is -0.03 (inactive).

For POLR2M (UniProt Q6EEV4), the log2 fold change is 0.091 (inactive).

As to PSMB4 (UniProt P28070), the log2 fold change was -0.028 (inactive).

Regarding PDPK1 (UniProt O15530), the log2 fold change was 0.034 (inactive).

For POLR2E (UniProt P19388), the log2 fold change is 0.034 (inactive).

On to PRMT8 (UniProt Q9NR22), for which the log2 fold change is -0.022 (inactive).

PRKAR2A (UniProt P13861): the log2 fold change was 0.047 (inactive).

Turning to PATL1 (UniProt Q86TB9), the log2 fold change was 0.007 (inactive).

As for PHLDB1 isoform 2 (UniProt Q86UU1), the log2 fold change was -0.034 (inactive).

For QRICH1 (UniProt Q2TAL8), the log2 fold change was 0.258 (inactive).

Consider PEA15 isoform 2 (UniProt Q15121), for which the log2 fold change is 0.004 (inactive).

Compound in a further assay: CN(CCOC1=CC=C(C=C1)C[C@H]2C(=O)NC(=O)S2)C3=CC=CC=N3 (racemic) [rosiglitazone]
Described as above. A digest of the protocol:
as §1
Take PKM isoform 2 (UniProt P14618): the log2 fold change was -0.1 (inactive).

For the target PDIK1L (UniProt Q8N165), the log2 fold change is -0.135 (inactive).

For POLR2C (UniProt P19387), the log2 fold change was 0.042 (inactive).

With PPP2R5A (UniProt Q15172), the log2 fold change is 0.112 (inactive).

With POMK (UniProt Q9H5K3), the log2 fold change was 0.012 (inactive).

In the case of PRKAG1 isoform 3 (UniProt P54619), the log2 fold change is 0.033 (inactive).

Regarding PSMB9 (UniProt P28065), the log2 fold change was -0.057 (inactive).

As to PTGFRN (UniProt Q9P2B2), the log2 fold change is 0.025 (inactive).

On to PGK2 (UniProt P07205), for which the log2 fold change was 0.023 (inactive).

Regarding PIGH (UniProt Q14442), the log2 fold change was 0.058 (inactive).

Consider PTP4A2 (UniProt Q12974), for which the log2 fold change is -0.124 (inactive).

In the case of PNN (UniProt Q9H307), the log2 fold change was 0.003 (inactive).

As to PPP2R5B (UniProt Q15173), the log2 fold change is 0.11 (inactive).

With PLIN2 (UniProt Q99541), the log2 fold change was -0.033 (inactive).

As to PCNX1 (UniProt Q96RV3), the log2 fold change is 0.028 (inactive).

Consider PNPLA4 (UniProt P41247), for which the log2 fold change is -0.081 (inactive).

As to PRMT3 (UniProt O60678), the log2 fold change is 0.077 (inactive).

PEX16 isoform 2 (UniProt Q9Y5Y5): the log2 fold change was 0.062 (inactive).

Regarding PIK3CD (UniProt O00329), the log2 fold change is 0.288 (inactive).

For the target PPP1R12C (UniProt Q9BZL4), the log2 fold change was -0.031 (inactive).

Take POLR2M (UniProt Q6EEV4): the log2 fold change was 0.097 (inactive).

On to PSMB4 (UniProt P28070), for which the log2 fold change was -0.045 (inactive).

As for PDPK1 (UniProt O15530), the log2 fold change is 0.064 (inactive).

Turning to PHKA1 (UniProt P46020), the log2 fold change is -0.038 (inactive).

For the target POLR2E (UniProt P19388), the log2 fold change was 0.01 (inactive).

With PRMT8 (UniProt Q9NR22), the log2 fold change is -0.026 (inactive).

PRKAR2A (UniProt P13861): the log2 fold change was 0.011 (inactive).

Consider PHC3 isoform 7 (UniProt Q8NDX5), for which the log2 fold change is 0.066 (inactive).

Regarding PATL1 (UniProt Q86TB9), the log2 fold change is 0.078 (inactive).

Turning to PARP1 (UniProt P09874), the log2 fold change is 0.086 (inactive).

In the case of PHLDB1 isoform 2 (UniProt Q86UU1), the log2 fold change is 0.055 (inactive).

Consider QRICH1 (UniProt Q2TAL8), for which the log2 fold change was -0.017 (inactive).

For the target PEA15 isoform 2 (UniProt Q15121), the log2 fold change was 0.025 (inactive).

These data come from the supplement of paper PMC10849652.
